ChEMBL document CHEMBL3988442, “University of Dundee, Small-Polar-MMV Screening Library” (2021)
Hit rate of the full screen: of about 69,000 compounds, about 1,000 (1.4%) showed an effect of 50% or more. The sample holds strong results, similar compounds and a random draw of the others, so the mix is not that of the screen.

Tested on: Leishmania donovani
Assay: Leishmania intramacrophage assay
Assay type: functional, organism-based
Design: scale not given: in the data most compounds retested in dose-response had high values

Q: `CC(C)N(CCO)C(=O)C1CCC(=O)N(CCc2cccc(F)c2)C1` (stereo unspecified) was tested. Which “Percent Effect” value (30.3 µM, […]) did it give?
A: Its value is 21.22%.

Q: With `OCC1(Cc2ccc(Cl)cc2)CCN(Cc2cccnc2)CC1` as the molecule, how does the “Percent Effect” value (30.3 µM, […]) read?
A: The value was 13.26%.

Q: With `Cc1n[nH]c(C)c1NC(=O)Nc1cccnc1N1CCCC1` as the molecule, how does the “Percent Effect” value (30.3 µM, […]) read?
A: The value was -22.16%.

Q: `CSc1ccc2cc(CN(C)CCO)c(=O)[nH]c2c1` was tested. Which “Percent Effect” value (30.3 µM, […]) did it give?
A: Its value is 10.15%.

Q: For `COCc1cn(C2CCN(CCC(C)c3ccccc3)CC2)nn1` (stereo unspecified), which “Percent Effect” value (30.3 µM, […]) is on record?
A: Its value is 15.55%.

Q: For `CNCc1cn(C2CCN(CCC(C)c3ccccc3)CC2)nn1` (stereo unspecified), which “Percent Effect” value (30.3 µM, […]) is on record?
A: Its value is 69.72%.

Q: `CC(CCN1CCC(n2cc(CCO)nn2)CC1)c1ccccc1` (stereo unspecified) was tested. Which “Percent Effect” value (30.3 µM, […]) did it give?
A: Its value is 17.91%.

Q: How did the “Percent Effect” value (30.3 µM, […]) turn out when `Cc1noc(C)c1CCCNC(=O)C1CCCN(C(=O)C2CC2)C1` (stereo unspecified) was run?
A: Its value is 17.01%.

Q: With `CCSc1cc(C(=O)NCCNC(=O)Cc2ccccc2)ccn1` as the molecule, how does the “Percent Effect” value (30.3 µM, […]) read?
A: Its value is 42.53%.

Q: How did the “Percent Effect” value (30.3 µM, […]) turn out when `CCSc1cc(C(=O)NCc2ccc(C(=O)NC)cc2)ccn1` was run?
A: Its value is -0.2287%.

Q: For `CCSc1cc(C(=O)NCc2ccccc2O)ccn1`, which “Percent Effect” value (30 µM, 30.03 µM) is on record?
A: The value was 52.62%.

Q: For `CNc1nc(N2C[C@H](NC(=O)CCOC)[C@@H](C3CC3)C2)nc2c1CCC2`, which “Percent Effect” value (30.3 µM, […]) is on record?
A: The value was 20.37%.

Q: `COCCC(=O)N[C@H]1CN(c2nc(C)c3c(n2)CCCC3)C[C@@H]1C1CC1` was tested. Which “Percent Effect” value (30.3 µM, […]) did it give?
A: The value was -3.355%.

Q: For `CNCC(=O)N[C@H]1CN(c2nc(C)c3c(n2)CCCC3)C[C@@H]1C1CC1`, which “Percent Effect” value (30.3 µM, […]) is on record?
A: Its value is 61.72%.

Q: `Cc1ccc(CN(C)C(=O)c2cnsn2)cc1` was tested. Which “Percent Effect” value (30.3 µM, […]) did it give?
A: The value was 19.42%.

Q: With `CCn1nc(CC(C)C)cc1C(=O)N1CC(c2ccncc2)C1` as the molecule, how does the “Percent Effect” value (30.3 µM, […]) read?
A: Its value is 24.78%.

Q: How did the “Percent Effect” value (30.3 µM, […]) turn out when `CCC(C(=O)NCc1nc(C)cc(C(F)(F)F)n1)n1cccn1` (stereo unspecified) was run?
A: The value was 13.87%.

Q: With `CCC(C(=O)NCCc1nc(C)cc(C(F)(F)F)n1)n1cccn1` (stereo unspecified) as the molecule, how does the “Percent Effect” value (30.3 µM, […]) read?
A: Its value is 69.8%.

Q: For `CCOCC(=O)NCCc1nc(C)cc(C(F)(F)F)n1`, which “Percent Effect” value (30.3 µM, […]) is on record?
A: The value was -29.08%.

Q: With `O=C(CC1NC(N2CCc3ccccc3C2)=NC1=O)Nc1ccccc1` (stereo unspecified) as the molecule, how does the “Percent Effect” value (30.3 µM, […]) read?
A: The value was 4.892%.

Q: Which “Percent Effect” value (30.3 µM, […]) does the source give for `COCCC(=O)N1CCN(CC(C)C)c2nc(C)ccc2C1.O=C(O)C(F)(F)F` here?
A: The value was 8.451%.

Q: For `CC1(NC(=O)Cc2cccs2)CCS(=O)(=O)C1` (stereo unspecified), which “Percent Effect” value (30.3 µM, […]) is on record?
A: Its value is 19.51%.

Q: How did the “Percent Effect” value (30.3 µM, […]) turn out when `CC(C)CCn1nc2ccc(S(=O)(=O)N3CCOCC3)cn2c1=O` was run?
A: Its value is -38.47%.

Q: How did the “Percent Effect” value (30.3 µM, […]) turn out when `CCn1nc2ccc(S(=O)(=O)N3CCSCC3)cn2c1=O` was run?
A: Its value is 8.958%.

Q: `CC(C)Cn1nc2ccc(S(=O)(=O)N3CCC(C)CC3)cn2c1=O` was tested. Which “Percent Effect” value (30.3 µM, […]) did it give?
A: Its value is 58.76%.

Q: With `CCN(C)S(=O)(=O)N(Cc1cscn1)c1ccccc1` as the molecule, how does the “Percent Effect” value (30.3 µM, […]) read?
A: Its value is -18.14%.

Q: `Cc1nc(C2CCCN2CCCS(N)(=O)=O)no1` (stereo unspecified) was tested. Which “Percent Effect” value (30 µM) did it give?
A: Its value is 6.42%.

Q: Which “Percent Effect” value (30.3 µM, […]) does the source give for `Cc1ccc(-c2cc(C(=O)NCCCc3csc(N)n3)[nH]n2)o1` here?
A: Its value is -46.01%.

Q: With `Cc1ccc(-c2cc(C(=O)NCCCc3csc(N)n3)[nH]n2)s1` as the molecule, how does the “Percent Effect” value (30.3 µM, […]) read?
A: The value was 19.81%.

Q: Which “Percent Effect” value (30.3 µM, […]) does the source give for `Cn1cccc1-c1cc(C(=O)NCCCc2csc(N)n2)[nH]n1` here?
A: Its value is 54.27%.

Q: With `Cc1ccc(N2CC[C@@H]3O[C@@H](COCc4cccnc4)CC[C@@H]32)nn1.O=C(O)C(F)(F)F.O=C(O)C(F)(F)F` as the molecule, how does the “Percent Effect” value (30.3 µM, […]) read?
A: The value was -9.892%.

Q: How did the “Percent Effect” value (30 µM, 30.03 µM) turn out when `CCN1CC2(CCNCC2)COc2ccccc2S1(=O)=O.O=C(O)C(F)(F)F` was run?
A: Its value is 13.53%.

Q: `O=C(c1ccn(COc2ccc(F)cc2)n1)N1CCCCCC1` was tested. Which “Percent Effect” value (30.3 µM, […]) did it give?
A: Its value is -66.53%.

Q: How did the “Percent Effect” value (30 µM, 30.03 µM) turn out when `CC(C)c1ccc(OCn2ccc(C(=O)N3CCCC3)n2)cc1` was run?
A: Its value is 59.3%.

Q: Which “Percent Effect” value (30.3 µM, […]) does the source give for `O=C(c1ccn(COc2ccc(F)cc2)n1)N1CCCC1` here?
A: The value was 0.02157%.

Q: Which “Percent Effect” value (30.3 µM, […]) does the source give for `Cc1nsc(C(=O)NCCc2ccc(Cl)cc2)n1` here?
A: Its value is 25.28%.

Q: Which “Percent Effect” value (30.3 µM, […]) does the source give for `Cc1ccnc(NCCCN2CCc3ccccc32)n1` here?
A: Its value is 20.07%.

Q: With `Cc1cnc(NCCCN2CCc3ccccc32)nc1` as the molecule, how does the “Percent Effect” value (30.3 µM, […]) read?
A: Its value is 21.16%.

Q: How did the “Percent Effect” value (30.3 µM, […]) turn out when `CN(C)c1nc(NCCCN2CCc3ccccc32)ncc1F` was run?
A: The value was 50.82%.

Q: Which “Percent Effect” value (30 µM, 30.03 µM) does the source give for `CNC(=O)c1cccc(NC(=O)CN2CCN(S(C)(=O)=O)CC2)c1` here?
A: Its value is 9.767%.

Q: For `Cc1ccc(OCC(=O)N(C)Cc2cccc(F)c2)cn1`, which “Percent Effect” value (30.3 µM, […]) is on record?
A: The value was 34.51%.

Q: Which “Percent Effect” value (30.3 µM, […]) does the source give for `O=C(NC1CCN(CC2CC2)C1)N1CCC(OC2CCCCC2)CC1` (stereo unspecified) here?
A: Its value is 53.02%.

Q: With `NC(=O)C1CCN(C(=O)NC2CCN(CC3CCCC3)C2)CC1` (stereo unspecified) as the molecule, how does the “Percent Effect” value (30.3 µM, […]) read?
A: The value was 54.02%.

Q: For `O=C(NC1CCN(CC2CCCC2)C1)N1CCC(OCC2CC2)CC1` (stereo unspecified), which “Percent Effect” value (30.3 µM, […]) is on record?
A: Its value is 32.77%.

Q: `O=C(CCN1CCOCC1)NC1CCCN(CC2CCCCC2)C1` (stereo unspecified) was tested. Which “Percent Effect” value (30.3 µM, […]) did it give?
A: Its value is 10.41%.

Q: With `O=C(CCN1CCCCO1)NC1CCCN(CC2CCCCC2)C1` (stereo unspecified) as the molecule, how does the “Percent Effect” value (30.3 µM, […]) read?
A: Its value is -1.788%.

Q: How did the “Percent Effect” value (30.3 µM, […]) turn out when `CSC(C)(C)CNC(=O)NC1CCN(CC2CC2)C1` (stereo unspecified) was run?
A: Its value is 2.957%.

Q: How did the “Percent Effect” value (30.3 µM, […]) turn out when `COc1ncccc1C(=O)N1CCCC1c1c(C)n[nH]c1C` (stereo unspecified) was run?
A: Its value is 18%.

Q: How did the “Percent Effect” value (30 µM) turn out when `Cc1noc(C2CCCN(C(=O)CCCNc3ncccn3)C2)n1` (stereo unspecified) was run?
A: The value was -32%.

Q: `CN(CC(=O)N1CCN(c2ncccn2)CC1)c1ccc(Cl)cn1` was tested. Which “Percent Effect” value (30 µM, 30.03 µM) did it give?
A: The value was 26.44%.

Q: How did the “Percent Effect” value (30.3 µM, […]) turn out when `O=C(O)c1ccc(CC2CCN(Cc3ccc(-c4cc[nH]n4)o3)C2)cc1` (stereo unspecified) was run?
A: Its value is -33.6%.

Q: `O=C(O)c1ccccc1C1CCN(Cc2ccc(-c3cc[nH]n3)o2)C1` (stereo unspecified) was tested. Which “Percent Effect” value (30.3 µM, […]) did it give?
A: Its value is 8.649%.

Q: Which “Percent Effect” value (30.3 µM, […]) does the source give for `O=C(O)c1ccc(C2CCCN(Cc3ccc(-c4cc[nH]n4)o3)C2)cc1` (stereo unspecified) here?
A: The value was 54.21%.

Q: Which “Percent Effect” value (30.3 µM, […]) does the source give for `CNC(=O)CNC(=O)Nc1ccc(Br)c(F)c1` here?
A: Its value is -0.911%.

Q: `COc1ccc2ccccc2c1CNCC1CCS(=O)(=O)C1.Cl` (stereo unspecified) was tested. Which “Percent Effect” value (30.3 µM, […]) did it give?
A: The value was -2.378%.

Q: `CCOc1ccc2ccccc2c1CNCC1CCS(=O)(=O)C1.Cl` (stereo unspecified) was tested. Which “Percent Effect” value (30.3 µM, […]) did it give?
A: Its value is -4.478%.

Q: With `CCOc1ccc2ccccc2c1CNCC1CCNCC1.Cl.Cl` as the molecule, how does the “Percent Effect” value (30.3 µM, […]) read?
A: The value was 87.01%.

Q: Which “Percent Effect” value (30 µM, 30.03 µM) does the source give for `CN(C)C(=O)COC1COC2(CCN(S(C)(=O)=O)CC2)C1` (stereo unspecified) here?
A: The value was 8.131%.

Q: How did the “Percent Effect” value (30.3 µM, […]) turn out when `COc1ccc(-c2noc([C@@H](C)NS(=O)(=O)CC(C)C)c2C(=O)O)cc1` was run?
A: The value was 14.82%.

Q: With `OCc1ccncc1NCc1cnc(-c2ccccn2)s1` as the molecule, how does the “Percent Effect” value (30.3 µM, […]) read?
A: Its value is 26.01%.

Q: How did the “Percent Effect” value (30.3 µM, […]) turn out when `Cc1nn(CC(=O)NCCc2ccncc2)c(=O)n1Cc1ccccc1` was run?
A: The value was 4.169%.

Q: With `C=C(C)COc1cccc(CNCCc2nc(N)cc(O)n2)c1` as the molecule, how does the “Percent Effect” value (30.3 µM, […]) read?
A: Its value is 10.98%.

Q: `CCOCc1ccc(NC(=O)N2CCOC3(CCC3)C2)cc1` was tested. Which “Percent Effect” value (30.3 µM, […]) did it give?
A: The value was -4.354%.

Q: With `CC1(C)CN(CC(=O)NCc2ccccc2F)C[C@]1(C)O` as the molecule, how does the “Percent Effect” value (30.3 µM, […]) read?
A: The value was 15.59%.

Q: With `Cc1ccc(C(=O)O)cc1CNC(=O)CN1CC(C)(C)[C@@](C)(O)C1` as the molecule, how does the “Percent Effect” value (30.3 µM, […]) read?
A: The value was 14.97%.

Q: How did the “Percent Effect” value (30.3 µM, […]) turn out when `Cc1ccc(C(=O)O)cc1CNC(=O)CN1CC[C@](C)(O)C(C)(C)C1` was run?
A: Its value is 62.04%.
